Measurements reported in PubChem BioAssay (NCI).
Compounds without any hit were thinned out: in the full panel of roughly 83,000, 20% have a hit.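 Single-dose data. Exposure time 48 hours. Values below 10 considered active.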 A number with no mark means an inactive call. Activity calls are given as the source filed them.

The molecules below were run on 786-0 renal (assay: NCI-60 one-dose screen, 48 h (100 = growth as untreated, 0 = no growth, -100 = all killed)). Conditions: 10 µM unless noted.
With O=C(Cn1c2c(c3ccccc31)CCCC2)Nc1ccc(-c2nc3ccccc3s2)cc1 the growth was 109%.
In the case of Cc1cc(Cl)ccc1Nc1nc(C(F)(F)F)ccc1C(=O)N/N=C/c1ccc([N+](=O)[O-])cc1, the growth is reported as -61.2% (active).
O=C(Nn1c2c(sc1=NCc1ccccc1)C(=O)c1ccccc1C2=O)c1cc2ccc1CCc1ccc(cc1)CC2 gave a growth of 82.7%.
CC(C)c1ccc(COCc2cc(CN3CCCC3)c(O)c3ncccc23)cc1 was tested, and the growth was -15.4% (active).
With Cn1cccc1C(=O)C1C(c2cccc([N+](=O)[O-])c2)C2C3CCCCC3CN2C12C(=O)Nc1ccc(Cl)cc12 (centres undefined) the growth was 66.4%.

What follows are molecules tested on COLO 205 colon in the same assay as above. Conditions: 10 µM unless noted.
COc1cc(C(=O)n2nc(N3CCN(C)CC3)c3cc(N)ccc32)cc(OC)c1OC showed a growth of 107%.
Work on O=C1N[C@@H]2NC(=[N+]3CCOCC3)N[C@@H]2N1 yielded a growth of 115%.
With N#Cc1c(N)nnn1Cc1cc(=O)oc2c1ccc1ccccc12 the growth was 112%.
COc1cc(OC)cc(C2=C3CC[C@@H]4[C@H](CC[C@]5(C)C(=O)CC[C@@H]45)C3=CC3C(O)c4cccnc4N4C(=O)COC234)c1 (some centres undefined) showed a growth of 109%.
Work on C=C(C)[C@@H]1CC[C@]2(C(=O)N3CCN(C)CC3)CC[C@]3(C)[C@H](CC[C@@H]4[C@@]5(C)CC(=C/c6ccncc6)/C(=N/O)C(C)(C)[C@@H]5CC[C@]43C)[C@@H]12 yielded a growth of 80.8%.
For CN1CCN(Cc2ccc3c(NNC(=O)c4ccccc4)nc4cc(F)ccc4n23)CC1, the growth was 19.5%.
CCOC(=O)c1c2c(n3ccc(C)cc13)C(=O)c1ccccc1C2=O gave a growth of 108%.
For CCCC(=O)NC(c1ccc2c(c1)OCO2)c1ccc2cccnc2c1O (centres undefined), the growth was 8.58% (active).
In the case of Cc1nc2sc(C(=O)Nc3ccccc3)c(N)c2cc1C(=O)c1ccccc1, the growth is reported as -25% (active).
With COC(=O)c1ccc2c(c1)C(=O)c1c-2n(CCCN)c(=O)c2cc([N+](=O)[O-])ccc12 the growth was -100% (active).
For CO[C@]12C=C/C(=C(/C(=O)OCc3cccnc3)C(=O)CCCCCCCC[C@@]3(OC)C=C/C(=C(/C(=O)OCc4cccnc4)C(=O)CCCCCCCC1)O3)O2, the growth was -0.264% (active).
In the case of Brc1c2c(c(Br)c3ccccc13)CCCC2, the growth is reported as 102%.
Cc1cc2c([nH]1)CSc1cc(S(=O)(=O)c3ccccc3)c(=O)[nH]c1-2 was tested, and the growth was -40.5% [100 µM] (active).
Molecule CC1=C(Nc2ccc(N3CCN(C)CC3)cc2)C(=O)c2cncnc2C1=O has a growth of 124%.
Work on CCCCCCC1(C)NCCO1 (centres undefined) yielded a growth of 102%.
C#CCOc1cccc(Nc2ncnc3ccc(NC(=O)CCl)cc23)c1 was tested, and the growth was -64.6% (active).
Molecule COc1ccc(C(=O)C2C(c3ccc(OC)cc3)CN(C)C23C(=O)Nc2ccccc23)cc1 (centres undefined) has a growth of 105%.
In the case of CCN(CC)CCNC(=O)c1cn2ncnc(Oc3ccc(NC(=O)Nc4ccc(Cl)c(C(F)(F)F)c4)c(F)c3)c2c1C, the growth is reported as -59.5% (active).
CC(=O)OCc1nc(C#N)c(N(C)C)o1 was tested, and the growth was 105%.
Molecule CN[C@]12CC3(C=CC(=O)C=C3)O[C@@]1(Cc1ccc(OC)cc1)N(C)C(=O)N2 has a growth of 19%.
For C=C(CNCCc1ccc(O)cc1)[C@@H]1CC[C@]2(CO)CC[C@]3(C)[C@H](CC[C@@H]4[C@@]5(C)CCC(NCCO)C(C)(C)[C@@H]5CC[C@]43C)[C@@H]12 (some centres undefined), the growth was -68.5% (active).
With O=C1/C(=C\c2cn(-c3ccccc3)nc2-c2ccc(-c3cccs3)cc2)CCc2ccccc21 the growth was 74.6%.
Molecule Cc1ccc(-c2nn(-c3ccccc3)cc2C=C2C(=O)ON=C2C(C)C)cc1 has a growth of 114%.
CC/C(=C(/c1ccc(Cl)cc1)c1ccc(OCCN2CCCC2)cc1)c1ccc(OC)cc1 gave a growth of 64.7%.
Cc1c(-c2nc3ccc(F)cc3c(=O)[nH]2)c2ccccc2n1C showed a growth of 30.9%.
For COC1=CC(c2ccc[nH]2)=N/C1=C\c1[nH]c(C)c(C(=O)OCc2ccccc2)c1C, the growth was -82% (active).
For COc1ccc(C/C(C)=C(/c2ccc(OCCN3CCCCC3)cc2)c2ccc(OC(=O)NCc3ccccc3)cc2)cc1, the growth was -90.4% (active).
CC(C)N1CN2C(=S)NC3C2N(C1)C(=S)N3C (centres undefined) was tested, and the growth was 120%.
For CCCCN[C@H]1CC[C@@]2(C)[C@@H](CC[C@@]3(C)[C@H]2[C@H](O)C[C@H]2/C(=C(\CCC=C(C)C)C(=O)OC)[C@@H](OC(C)=O)C[C@@]23C)[C@@H]1C, the growth was 104%.
